Experimental findings from PubChem BioAssay AID1962 (The Scripps Research Institute Molecular Screening Center, 2009) are described below.

SMILES strings stand for the structures. In all, about 300,000 compounds went through this assay and about 2,500 (0.83%) were called active.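 The calls were made as follows: active = inhibition above the mean of all tested compounds plus 3 SD, set per screening campaign (cut at about 24% in these data); inactive = the rest.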 Shown is part of a subset that was picked to be rich in actives.

In this experiment the test system is tRNA 2'-phosphotransferase TPT1 (Candida albicans SC5314). Nature of the experiment: Candida albicans TPT1 enzyme inhibitors, primary screen, biochemical, fluorescence polarization (AID 1962).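 Also: plate controls were DMSO alone for no effect and ferristatin control at 100 nM for full effect.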 To be noted: recombinant caTPT1, FP RNA substrate dephosphorylation; at 5 µM; active compounds read high. (Fluorescence polarisation rises when a labelled molecule tumbles more slowly, as on binding a larger partner.)
As a reminder, the inhibition is the relative decrease from the control value, in per cent. On to `CCOC(=O)c1c(NC(=S)NC)sc2c1CCCC2`, for which the inhibition is -1.5% (inactive).

In the case of `O=C(O)c1ccc(/C=C2\SC(=S)N(NC(=O)c3ccc(Br)cc3)C2=O)cc1`, the inhibition was 5.29% (inactive).

Consider `O=C(CC1CCCCC1)NCc1ccccc1`, for which the inhibition is -1.14% (inactive).

Take `CN1C(=O)/C(=C\c2ccc(-c3ccccc3)o2)SC1=S`: the inhibition is 47% (active).

Consider `C#CCOCCOCCOCCNc1nc(N2CCN(C(=O)CCCCCCCCCCNC(=O)Cn3cc(CCCCCN)nn3)CC2)nc(N2CCN(C(=O)CCCCCCCCCCNC(=O)[C@H](CO)n3cc(CCCSC)nn3)CC2)n1`, for which the inhibition is -0.6% (inactive).

Take `N#C/C(=C/c1ccc(N2CCOCC2)o1)C(=O)N1CCOCC1`: the inhibition is 158% (active).

For the compound `COC(=O)c1[nH]c2cccc(C)c2c1NC(=O)CN1CCCc2ccccc21`, the inhibition is 29% (active).

In the case of `Oc1ccc(N=Cc2sc3ccccc3c2Cl)cc1`, the inhibition is -0.62% (inactive).

With `Cc1ccc(Cc2nc(-c3cccc(C)c3)no2)cc1`, the inhibition was 1.83% (inactive).

`CC(C)(C)c1ccc(C(=O)NCCn2c(N)c(C#N)c3nc4ccccc4nc32)cc1`: the inhibition is 9.05% (inactive).

With `CC(C)C[C@@H](N)c1nnc(SCC(=O)c2ccc(Cl)cc2)o1`, the inhibition was 3.05% (inactive).

Consider `CCn1c(-c2cc(OC)ccc2OC)csc1=Nc1c(C)n(C)n(-c2ccccc2)c1=O`, for which the inhibition is -1.13% (inactive).

Regarding `Cc1ccc(C)c2[nH]c(=O)c(CCNC(=O)CC(C)C)cc12`, the inhibition was 51.6% (active).

With `Nn1c(SCC(=O)Nc2nccs2)nncc1=O`, the inhibition was 0.93% (inactive).

With `OCC[C@H]1C[C@@H](O)[C@H](O)[C@]2(OCCCc3ccccc32)O1`, the inhibition was -4.69% (inactive).

With `O=C(O)CCCN1C(=O)C2C3c4ccccc4C(c4ccccc43)[C@@H]2C1=O` (some centres undefined), the inhibition is 2.01% (inactive).

For `CCN(CC)P(=O)(Nc1ccc(SC(F)F)cc1)c1ccc(N(C)C)cc1NC(=O)c1ccco1` (centres undefined), the inhibition was -3.15% (inactive).

As to `CN=C(c1ccccc1)c1c(C)cccc1C`, the inhibition was -0.46% (inactive).

For the compound `CCC(=O)N1c2ccc(S(=O)(=O)NCc3ccco3)cc2CC1C` (centres undefined), the inhibition is -4.88% (inactive).

Take `COc1ccc(Br)cc1/C=N/n1c(C)nnc1C`: the inhibition was -0.28% (inactive).

For `Cc1ccc(S(=O)(=O)N(C)c2nc3ccccc3n3c(C(C)C)nnc23)cc1`, the inhibition was 49.9% (active).

For `OCC[C@H]1C[C@H](O)[C@@H](O)[C@]2(CCc3ccccc3O2)O1`, the inhibition is -0.81% (inactive).

Regarding `Cc1c(CC(=O)N2CCN(C(=O)C3COc4ccccc4O3)CC2)c(=O)oc2c(O)c(O)ccc12` (centres undefined), the inhibition was 51% (active).

For `Cc1nc2sc(C(=O)c3ccccc3)c(N)c2c2c1CCCC2`, the inhibition was -0.9% (inactive).

Regarding `CCC(C)(C)c1ccc(Oc2ccc(NC(=O)COC(=O)C3=COCCO3)cc2)cc1`, the inhibition was 0.08% (inactive).

As to `CC(C(=O)Nc1ccc(F)c(F)c1F)N1CCCCCC1` (centres undefined), the inhibition was -0.32% (inactive).

Regarding `CC(C)(C)C(=O)Nc1ccc(C(=O)N/N=C/c2ccccc2OC(=O)c2ccc(Cl)cc2Cl)cc1`, the inhibition was -2.72% (inactive).

For the compound `COCCCn1c(-c2cccs2)nc2nc3ccccc3nc21`, the inhibition is -0.91% (inactive).

For `O=C(COC(=O)c1cnccn1)Nc1cccc2ccccc12`, the inhibition is -2.21% (inactive).

With `COc1cccc(-n2c(N)cc(=O)nc2SCC(=O)Nc2cc(C)on2)c1`, the inhibition was -0.29% (inactive).

Take `Cc1cccc(NC(=O)c2ccc(COc3ccccc3[N+](=O)[O-])o2)n1`: the inhibition was 31.1% (active).

In the case of `Fc1cc(F)c2nc(Nc3nc4c(F)cccc4s3)sc2c1`, the inhibition was -0.65% (inactive).

For `CS(=O)(=O)c1ccc2c(c1)SC1=NC(=O)/C(=C/c3ccco3)C(=N)N12`, the inhibition is 62.9% (active).

Consider `Cc1cc(C)nc(N/N=C/c2ccc([N+](=O)[O-])o2)n1`, for which the inhibition is -2.07% (inactive).

For `COc1cccc(C2CC(c3cccs3)=NN2C(=O)CSC2=NCCS2)c1OC` (centres undefined), the inhibition was -2.93% (inactive).

Regarding `O=[N+]([O-])c1cccc(/C=N/Nc2ncc(Br)cn2)c1`, the inhibition is 0.84% (inactive).

On to `O=C(CCc1ccccc1)Nc1ccnn1C1CCN(Cc2ccc(OCCO)cc2)CC1`, for which the inhibition was -3.8% (inactive).

Consider `COc1ccc2c(c1)CCNC2Cc1ccc(OC)c(O)c1` (centres undefined), for which the inhibition is -2.2% (inactive).

Take `CN1C(=O)/C(=C/C=C2\SCCN2C)OC1=S`: the inhibition is 124% (active).

For `CCN1CCN(C(=O)N[C@@H](C(=O)N[C@@H]2C(=O)N3C(C(=O)O)=C(CSc4nnnn4C)CS[C@H]23)c2ccc(O)cc2)C(=O)C1=O`, the inhibition was -2.09% (inactive).

Regarding `COc1ccccc1NC(=O)COC(=O)c1ccccc1SCC(=O)N1CCCC1`, the inhibition was 0.11% (inactive).

As for `COc1cc(/C=N\Nc2nc(-c3cccs3)c(NC(C)=O)s2)ccc1O`, the inhibition is -0.53% (inactive).

Consider `Cc1sc2nc(COC(=O)C(NC(=O)c3ccc(Cl)cc3Cl)C(C)C)[nH]c(=O)c2c1C` (centres undefined), for which the inhibition is 33.1% (active).

Take `NC1=NC(=O)C(Cc2cccc(Cl)c2)S1` (centres undefined): the inhibition is -2.15% (inactive).

Consider `CC(=O)c1sc(N/N=C\c2ccc(C)cc2)nc1C`, for which the inhibition is 17.2% (inactive).

As to `CS(=O)(=O)N(CC(=O)N/N=C/c1ccccn1)c1ccc(Oc2ccccc2)cc1`, the inhibition was -0.87% (inactive).

As to `CCOC(=O)c1oc2c(CN3CCN(CCO)CC3)c(O)c(CC)cc2c(=O)c1-c1nc2ccccc2s1`, the inhibition is -0.54% (inactive).

For `COc1ccc(CC2c3cc(OC)c(OC)cc3CC[N+]2(C)CCC(=O)OCCCCCOC(=O)CC[N+]2(C)CCc3cc(OC)c(OC)cc3C2Cc2ccc(OC)c(OC)c2)cc1OC` (centres undefined), the inhibition is 0% (inactive).

For `Cc1ccc(Oc2nc3ccccc3n3c(C)nnc23)cc1`, the inhibition was -2.63% (inactive).

Take `COc1ccc2c(c1)[C@H]1[C@H](CO2)[C@H](c2ccccc2)[C@]2(C)C(=O)Nc3cc(F)c(F)cc3C(=O)N12`: the inhibition was -1.54% (inactive).

Consider `N#CC(C#N)=CN=c1ccn(Cc2ccc(Cl)cc2Cl)cc1`, for which the inhibition is 0.38% (inactive).

Turning to `Cc1cc(C)nc(N/N=C/c2ccncc2)n1`, the inhibition was 3.38% (inactive).

Take `CCC(C)Sc1nc(C)nc2c1c(=O)n(C)c(=O)n2C` (centres undefined): the inhibition was -1.63% (inactive).

For `CC(C)NS(=O)(=O)c1ccc(NC(=O)c2cccnc2)cc1`, the inhibition was 6.23% (inactive).

For the compound `COCCNC(=O)C1CCN(C(=O)C2CC(=O)N(c3ccc(C)cc3)C2)CC1` (centres undefined), the inhibition is 1.54% (inactive).

`CCn1c(CC(=O)Nc2ccc(C)cc2)nnc1SCC(=O)Nc1nc(C)cs1`: the inhibition is 2.53% (inactive).

Regarding `CN1C/C(=C/c2cccs2)C(=O)/C(=C\c2cccs2)C1`, the inhibition is -2.84% (inactive).

As to `Cc1ccc(SCc2c(C(=O)N/N=C/c3cccnc3)nnn2-c2nonc2N)cc1`, the inhibition was 0.4% (inactive).

Take `O=C1CN(C(=O)c2ccccc2F)C(c2ccc(F)cc2)c2cc(F)ccc2N1` (centres undefined): the inhibition was 0.25% (inactive).

As to `Cc1ccc(Nc2nc(Cl)c(C=O)s2)cc1`, the inhibition is 54.2% (active).

Take `CC(C)(C)C1C/C(=C/c2ccco2)C(=O)/C(=C/c2ccco2)C1` (centres undefined): the inhibition was 71.8% (active).

As to `Cc1cs/c(=N\N=C\c2ccc(O)cc2)n1Cc1ccco1`, the inhibition is 2.86% (inactive).

Turning to `CCOC(=O)CNC(=O)/C(=C\c1ccc(F)cc1)NC(=O)c1ccccc1`, the inhibition was -8.38% (inactive).

Turning to `Cc1nc2ccccc2cc1C(=O)N/N=C/c1ccc([N+](=O)[O-])cc1`, the inhibition is 1.45% (inactive).

Regarding `O=S(=O)(O)Oc1c[nH]c2ccccc12`, the inhibition was 25.4% (active).

As to `CCN(CC)CCNc1nc(-c2ccc(OC(F)F)cc2)c(C)s1`, the inhibition was -0.49% (inactive).

Regarding `NC(=O)c1c(NC(=O)c2ccccc2)sc2c1CCCC2`, the inhibition is 1.25% (inactive).

Take `COc1cc(N=Cc2c(O)[nH]c3ccccc23)cc(OC)c1OC`: the inhibition is -0.99% (inactive).

With `CS(=O)(=O)C1=NN2C(=N)/C(=C\c3ccc(OCCOc4ccccc4)cc3)C(=O)N=C2S1`, the inhibition is 2.39% (inactive).

`COc1ccc(Cc2nc(-c3ccccn3)no2)cc1OC`: the inhibition was 48.4% (active).

For the compound `COc1cc(/C=C2/C(=O)NN(c3cccc(Cl)c3)C2=O)cc(Br)c1O`, the inhibition is 130% (active).

As to `CCOc1ccc(Oc2nc(C)cc(OC)n2)nn1`, the inhibition was -1.74% (inactive).

Consider `CC1=C(C(=O)Nc2ccccc2)C(c2ccco2)C(C#N)=C(SCC(N)=O)N1` (centres undefined), for which the inhibition was -4.83% (inactive).

`COC(=O)C1=C(N)Oc2c(oc(CO)cc2=O)C1c1c(F)cccc1Cl` (centres undefined): the inhibition is -1.2% (inactive).

Take `Cc1cc(/C=C2/SC(=O)N(CC(=O)N3CCCC3)C2=O)ccc1N1CCOCC1`: the inhibition is 38.1% (active).

For the compound `O=C(O)c1ccc2c(c1)C(=O)N(c1ccc(/C=C/C(=O)c3ccccc3)cc1)C2=O`, the inhibition is 17.6% (inactive).

For the compound `CCOC(=O)c1sc(=S)n2c1[nH]c(=O)c1ccc(C(=O)OC)cc12`, the inhibition is -1.57% (inactive).

In the case of `O=C(C1CCCO1)N1CCN(C(=S)NC2CC2)CC1` (centres undefined), the inhibition was -3.35% (inactive).

Take `Cc1cc(O)c(C(=O)/C=C/c2c(F)c(F)c(F)c(F)c2F)c(=O)o1`: the inhibition was 44.1% (active).

Consider `O=C(NC(Cc1ccc(O)cc1)C(=O)O)/C(=C/c1ccccc1)NC(=O)c1ccccc1` (centres undefined), for which the inhibition is -2.71% (inactive).

On to `OCC[C@H]1C[C@H](O)[C@@H](O)[C@]2(Cc3ccccc3CO2)O1`, for which the inhibition was 1.4% (inactive).

Take `CC(N=Cc1nc(-c2ccccc2)oc1O)c1ccccc1` (centres undefined): the inhibition was 2.4% (inactive).

In the case of `CC(C)(C)OC(=O)NNc1c2ccccc2nc2ccccc12`, the inhibition is -0.98% (inactive).

In the case of `COC(=O)c1ccc(Sc2ccc(F)cc2)c(N)c1`, the inhibition was 1.95% (inactive).

On to `COc1cc(/C=C2/SC(=S)N(Cc3ccccc3)C2=O)cc(OC)c1O`, for which the inhibition was 89.8% (active).

On to `Cc1nc2ccccc2nc(=O)c1NNc1ccc([N+](=O)[O-])cc1`, for which the inhibition is 33% (active).

Regarding `Cc1c(C)n2c(SCC(=O)N3CCCC3)nnc2[nH]c1=O`, the inhibition was 0.57% (inactive).

As to `CN(C)c1ccc(/C=N\S(=O)(=O)c2ccccc2)cc1`, the inhibition was 0.48% (inactive).

For `COCCCn1c(SCc2cccc(OC)c2)nc2cc(OC)c(OC)cc2c1=N`, the inhibition is -1.89% (inactive).
